Experimental data: PubChem BioAssay (Tox21)
Records with an inconclusive call do not appear. Active and inactive are the calls of the source. Unless noted, the call rests on the fitted dose curve; in most records, active means well fitted curve in the direction sought with a large enough effect in the repeat runs; inconclusive means weak or mixed curves; inactive means no such curve, though single readings can be large; an effect the other way counts as inactive or inconclusive.

Assays:
[1] = Caspase-3/7 induction in HepG2 cells by small molecules, qHTS assay (AID 1346978); further: nearly all actives have a fitted effect of over 15% in size
Summary of the method: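 Wild-type HepG2 cells (2,000/well) were settled 5 h at 37 C, 5% CO2, then exposed to compounds in DMSO for 17 h. Caspase-3/7 activity was read by luminescence 30 min after adding Caspase-Glo 3/7 reagent at room temperature.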

[2] = Caspase-3/7 induction in CHO-K1 cells by small molecules, qHTS cell viability counter screen (AID 1346979); further: nearly all actives have a fitted effect of over 35% in size
Summary of the method: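 Multiplexed with Caspase-Glo 3/7 in CHO-K1 cells, this counter screen added CellTiter-Fluor after 16hr of compound exposure and recorded fluorescence 1hr later.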

[3] = Caspase-3/7 induction in CHO-K1 cells by small molecules, qHTS assay (AID 1346980); further: nearly all actives have a fitted effect of over 15% in size
Summary of the method: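 Wild-type cells were seeded at 1,500 per well and settled 5 hr at 37 C, 5% CO2, then exposed to DMSO-dissolved compounds for 17 hr. Caspase-Glo 3/7 reagent was added, and luminescence was read after 30min at room temperature.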

[4] = Caspase-3/7 induction in HepG2 cells by small molecules, qHTS cell viability counter screen (AID 1346981); further: series mostly up to about 92 µM; nearly all actives have a fitted effect of over 30% in size
Summary of the method: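 Viability determined by CellTiter-Fluor fluorescence in HepG2 wells also used for the luminescent Caspase-Glo 3/7 read. Compounds were present for 16 hr at 37 C, 5% CO2 before reagent addition.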

[5] = target: Acetylcholinesterase (Homo sapiens) (UniProt P22303); assay: Acetylcholinesterase (AChE) small molecule antagonists: colormetric cell-based qHTS assay (AID 1347395; calls by dose curve; further: nearly all actives have a fitted effect of over 30% in size)
Sequence of Acetylcholinesterase (Homo sapiens) (P22303 whole entry, looked up): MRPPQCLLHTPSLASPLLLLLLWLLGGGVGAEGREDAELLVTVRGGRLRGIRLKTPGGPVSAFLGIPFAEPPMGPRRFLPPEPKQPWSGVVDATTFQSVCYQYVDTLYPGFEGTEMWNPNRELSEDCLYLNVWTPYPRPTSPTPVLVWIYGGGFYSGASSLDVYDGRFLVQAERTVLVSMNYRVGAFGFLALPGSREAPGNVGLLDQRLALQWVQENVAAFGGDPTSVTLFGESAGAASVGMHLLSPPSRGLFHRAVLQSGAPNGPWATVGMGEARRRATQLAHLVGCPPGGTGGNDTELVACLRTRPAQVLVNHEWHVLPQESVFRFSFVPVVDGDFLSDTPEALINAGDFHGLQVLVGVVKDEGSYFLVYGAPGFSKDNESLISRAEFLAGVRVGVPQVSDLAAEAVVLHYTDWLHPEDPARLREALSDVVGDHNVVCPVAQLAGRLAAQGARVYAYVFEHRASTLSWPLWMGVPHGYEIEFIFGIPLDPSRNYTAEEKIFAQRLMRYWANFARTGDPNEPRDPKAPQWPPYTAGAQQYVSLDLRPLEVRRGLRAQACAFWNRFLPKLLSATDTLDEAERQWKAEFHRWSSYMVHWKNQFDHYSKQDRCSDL
Summary of the method: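 In this cell-based qHTS, attached SH-SY5Y cells were treated with test chemicals for 30 min, after which acetylthiocholine hydrolysis was followed by DTNB colour development over 90 min at 37 C.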

[6] = target: Acetylcholinesterase (Homo sapiens) (UniProt P22303); assay: Acetylcholinesterase (AChE) small molecule antagonists: enzyme-based qHTS assay (AID 1347397; calls by dose curve; further: nearly all actives have a fitted effect of over 55% in size); conditions: Potency: AChE enzyme activity inhibition; outcome: AChE enzyme activity inhibition
Summary of the method: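 Human recombinant acetylcholinesterase; substrate acetylthiocholine; thiocholine quantified with DTNB (colorimetric). Compound preincubation 30 min RT; reaction 10 min RT.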

[7] = target: Acetylcholinesterase (Homo sapiens) (UniProt P22303); assay: Acetylcholinesterase (AChE) small molecule antagonists: fluorescence cell-based qHTS assay (AID 1347398; calls by dose curve; further: nearly all actives have a fitted effect of over 50% in size); conditions: Potency: AChE activity; outcome: AChE activity
Summary of the method: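 Thiocholine generated from acetylthiocholine by SH-SY5Y cell AChE is detected with Thiolite Green (Ex/Em 490/520 nm) after 40 min at room temperature, following 30 min compound pretreatment at 37 C.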

[8] = target: Acetylcholinesterase (Homo sapiens) (UniProt P22303); assay: Acetylcholinesterase (AChE) small molecule antagonists: enzyme-based qHTS assay with human liver microsomes (AID 1347399; calls by dose curve; further: nearly all actives have a fitted effect of over 60% in size); conditions: Potency: qHTS inhibition; outcome: qHTS inhibition
Summary of the method: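 Recombinant human AChE (50 mU/mL in the enzyme mix) and human liver microsomes (0.25 mg/mL final) were preincubated with compound and NADPH (0.25 mg/mL final) for 30 min at 37 C. Acetylthiocholine/DTNB was then added; thiocholine was read colorimetrically after 10 min at room temperature.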

[9] = target: Cytochrome P450 2D6 (Homo sapiens) (UniProt P10635); assay: Cytochrome P450 Family 2 Subfamily D Member 6 (CYP2D6) small molecule antagonists: luciferase reporter qHTS assay (AID 1671196); further: nearly all actives have a fitted effect of over 50% in size; further: potency means the concentration at half of the fitted maximal effect
Sequence of Cytochrome P450 2D6 (Homo sapiens) (P10635 whole entry, looked up): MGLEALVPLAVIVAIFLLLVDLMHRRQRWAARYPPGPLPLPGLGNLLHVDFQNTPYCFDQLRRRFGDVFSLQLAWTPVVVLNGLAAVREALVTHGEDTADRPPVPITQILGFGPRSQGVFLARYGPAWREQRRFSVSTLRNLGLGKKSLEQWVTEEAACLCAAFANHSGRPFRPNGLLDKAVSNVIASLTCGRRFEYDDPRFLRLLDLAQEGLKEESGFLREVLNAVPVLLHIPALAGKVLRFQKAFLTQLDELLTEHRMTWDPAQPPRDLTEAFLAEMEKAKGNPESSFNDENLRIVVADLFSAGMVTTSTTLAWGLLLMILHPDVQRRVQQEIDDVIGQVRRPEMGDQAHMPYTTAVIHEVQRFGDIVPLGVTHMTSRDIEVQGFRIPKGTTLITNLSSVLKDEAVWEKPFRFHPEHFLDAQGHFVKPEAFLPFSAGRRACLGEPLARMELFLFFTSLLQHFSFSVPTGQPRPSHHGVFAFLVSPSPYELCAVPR
Summary of the method: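 Each well received CYP2D6 with its proluciferin substrate and chemical, sat 10 min, then got NADPH regeneration solution for 1 h at room temperature. Luminescence in RLU served as the activity measure.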

[10] = target: Cytochrome P450 2C19 (Homo sapiens) (UniProt P33261); assay: Cytochrome P450 Family 2 Subfamily C Member 19 (CYP2C19) small molecule antagonists: luciferase reporter qHTS assay (AID 1671197); further: nearly all actives have a fitted effect of over 65% in size; further: potency means the concentration at half of the fitted maximal effect
Sequence of Cytochrome P450 2C19 (Homo sapiens) (P33261 whole entry, looked up): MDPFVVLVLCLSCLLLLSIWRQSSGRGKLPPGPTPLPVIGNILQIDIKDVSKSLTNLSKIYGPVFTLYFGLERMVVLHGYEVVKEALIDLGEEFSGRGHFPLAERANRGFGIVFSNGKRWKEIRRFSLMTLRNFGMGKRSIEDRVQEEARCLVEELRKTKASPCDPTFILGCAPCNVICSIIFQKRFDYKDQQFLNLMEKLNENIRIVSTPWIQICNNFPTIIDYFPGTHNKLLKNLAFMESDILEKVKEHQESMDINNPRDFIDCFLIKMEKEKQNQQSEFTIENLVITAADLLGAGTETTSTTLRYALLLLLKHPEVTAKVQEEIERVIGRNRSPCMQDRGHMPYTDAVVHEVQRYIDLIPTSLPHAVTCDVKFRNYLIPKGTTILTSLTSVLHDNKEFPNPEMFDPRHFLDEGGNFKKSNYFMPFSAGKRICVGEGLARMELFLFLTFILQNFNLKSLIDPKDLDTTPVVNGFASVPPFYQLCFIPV
Summary of the method: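 Relative luminescence units recorded 20 min after the detection reagent stopped a 1 h, 37C CYP2C19 reaction on proluciferin substrate, which was started by NADPH regeneration following 10 min room-temperature compound preincubation; ketoconazole positive control.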

[11] = target: Cytochrome P450 2C9 (Homo sapiens) (UniProt P11712); assay: Cytochrome P450 Family 2 Subfamily C Member 9 (CYP2C9) small molecule antagonists: luciferase reporter qHTS assay (AID 1671198); further: nearly all actives have a fitted effect of over 50% in size; further: potency means the concentration at half of the fitted maximal effect
Sequence of Cytochrome P450 2C9 (Homo sapiens) (P11712 whole entry, looked up): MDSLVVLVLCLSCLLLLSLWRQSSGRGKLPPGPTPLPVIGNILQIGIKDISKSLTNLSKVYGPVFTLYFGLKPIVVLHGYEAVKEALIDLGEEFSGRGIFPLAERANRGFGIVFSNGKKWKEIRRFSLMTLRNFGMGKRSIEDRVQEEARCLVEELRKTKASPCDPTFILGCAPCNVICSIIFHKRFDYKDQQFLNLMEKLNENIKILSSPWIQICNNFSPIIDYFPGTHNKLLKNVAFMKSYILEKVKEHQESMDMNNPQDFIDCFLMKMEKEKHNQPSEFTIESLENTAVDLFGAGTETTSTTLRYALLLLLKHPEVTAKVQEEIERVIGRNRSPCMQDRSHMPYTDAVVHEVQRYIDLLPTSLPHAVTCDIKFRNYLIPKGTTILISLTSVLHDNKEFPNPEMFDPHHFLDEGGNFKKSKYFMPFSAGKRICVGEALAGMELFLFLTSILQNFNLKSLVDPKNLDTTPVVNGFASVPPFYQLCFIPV
Summary of the method: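 CYP2C9 activity was measured with a P450-Glo proluciferin substrate. Enzyme–substrate mix was held with compound for 10 min at room temperature, then NADPH regeneration solution was added for 1 h at 37C. Luciferin product was read as luminescence.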

[12] = target: Cytochrome P450 1A2 (Homo sapiens) (UniProt P05177); assay: Cytochrome P450 Family 1 Subfamily A Member 2 (CYP1A2) small molecule antagonists: luciferase reporter qHTS assay (AID 1671199); further: nearly all actives have a fitted effect of over 50% in size; further: potency means the concentration at half of the fitted maximal effect
Sequence of Cytochrome P450 1A2 (Homo sapiens) (P05177 whole entry, looked up): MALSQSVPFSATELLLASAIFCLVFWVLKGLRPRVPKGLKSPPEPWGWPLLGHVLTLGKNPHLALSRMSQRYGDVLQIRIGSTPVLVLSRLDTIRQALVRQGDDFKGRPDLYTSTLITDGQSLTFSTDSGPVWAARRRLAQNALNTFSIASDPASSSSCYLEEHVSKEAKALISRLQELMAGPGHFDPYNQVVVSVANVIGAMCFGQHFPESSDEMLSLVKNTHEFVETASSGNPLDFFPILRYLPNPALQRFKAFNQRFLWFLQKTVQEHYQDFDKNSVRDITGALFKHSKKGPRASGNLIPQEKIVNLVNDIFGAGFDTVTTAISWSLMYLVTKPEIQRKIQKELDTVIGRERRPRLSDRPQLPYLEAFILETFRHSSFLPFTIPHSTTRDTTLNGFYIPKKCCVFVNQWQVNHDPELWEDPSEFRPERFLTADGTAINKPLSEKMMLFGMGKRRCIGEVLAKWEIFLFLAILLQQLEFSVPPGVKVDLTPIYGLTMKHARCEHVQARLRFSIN
Summary of the method: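 Enzymatic CYP1A2 assay, human, luminescent: 10 min compound–enzyme–substrate preincubation, 1 h NADPH-dependent turnover, 20 min detection step, room temperature throughout. Reduced light indicates lower CYP1A2 activity.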

[13] = target: Voltage-gated inwardly rectifying potassium channel KCNH2 (Homo sapiens) (UniProt Q12809); assay: Human Ether-a-go-go-Related Gene (hERG) channel small molecule antagonists: fluorescence cell-based qHTS assay (AID 1671200)
Sequence of Voltage-gated inwardly rectifying potassium channel KCNH2 (Homo sapiens) (Q12809 whole entry, looked up): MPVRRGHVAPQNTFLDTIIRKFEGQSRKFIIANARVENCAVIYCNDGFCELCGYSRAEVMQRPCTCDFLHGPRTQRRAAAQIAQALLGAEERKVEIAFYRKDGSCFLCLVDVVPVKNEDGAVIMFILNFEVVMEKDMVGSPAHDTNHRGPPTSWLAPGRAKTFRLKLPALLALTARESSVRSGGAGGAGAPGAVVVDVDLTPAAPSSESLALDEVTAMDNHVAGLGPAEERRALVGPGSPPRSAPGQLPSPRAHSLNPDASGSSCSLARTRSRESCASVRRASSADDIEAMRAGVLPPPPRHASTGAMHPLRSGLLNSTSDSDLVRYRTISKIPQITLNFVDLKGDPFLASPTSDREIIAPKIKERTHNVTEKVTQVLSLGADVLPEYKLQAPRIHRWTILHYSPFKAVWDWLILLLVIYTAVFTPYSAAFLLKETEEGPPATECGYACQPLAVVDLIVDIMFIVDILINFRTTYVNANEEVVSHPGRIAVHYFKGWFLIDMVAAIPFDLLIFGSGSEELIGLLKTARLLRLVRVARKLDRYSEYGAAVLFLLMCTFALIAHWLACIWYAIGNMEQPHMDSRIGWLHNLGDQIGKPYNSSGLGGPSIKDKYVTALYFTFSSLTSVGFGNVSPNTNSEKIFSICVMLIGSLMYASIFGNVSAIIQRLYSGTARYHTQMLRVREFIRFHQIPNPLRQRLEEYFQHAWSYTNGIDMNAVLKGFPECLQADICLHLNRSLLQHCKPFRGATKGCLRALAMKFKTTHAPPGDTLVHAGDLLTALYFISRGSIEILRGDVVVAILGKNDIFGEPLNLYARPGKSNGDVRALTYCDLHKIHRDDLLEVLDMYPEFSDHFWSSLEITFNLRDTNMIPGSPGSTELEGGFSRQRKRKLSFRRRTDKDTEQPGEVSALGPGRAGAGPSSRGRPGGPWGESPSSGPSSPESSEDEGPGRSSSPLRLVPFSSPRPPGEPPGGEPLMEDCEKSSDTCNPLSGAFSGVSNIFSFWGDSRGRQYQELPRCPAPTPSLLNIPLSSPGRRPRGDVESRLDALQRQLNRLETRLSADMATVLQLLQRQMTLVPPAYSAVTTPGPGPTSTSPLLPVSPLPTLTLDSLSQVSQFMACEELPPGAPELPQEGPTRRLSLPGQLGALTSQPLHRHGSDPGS
Summary of the method: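 Cell line hERG-U2OS; dye FluxOR II, 1 h RT dark; Tl+ stimulus; ex 480/em 540 nm, read each second for 2 min.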

[14] = target: Cytochrome P450 3A4 (Homo sapiens) (UniProt P08684); assay: Cytochrome P450 Family 3 Subfamily A Member 4 (CYP3A4) small molecule antagonists: luciferase reporter qHTS assay (AID 1671201)
Sequence of Cytochrome P450 3A4 (Homo sapiens) (P08684 whole entry, looked up): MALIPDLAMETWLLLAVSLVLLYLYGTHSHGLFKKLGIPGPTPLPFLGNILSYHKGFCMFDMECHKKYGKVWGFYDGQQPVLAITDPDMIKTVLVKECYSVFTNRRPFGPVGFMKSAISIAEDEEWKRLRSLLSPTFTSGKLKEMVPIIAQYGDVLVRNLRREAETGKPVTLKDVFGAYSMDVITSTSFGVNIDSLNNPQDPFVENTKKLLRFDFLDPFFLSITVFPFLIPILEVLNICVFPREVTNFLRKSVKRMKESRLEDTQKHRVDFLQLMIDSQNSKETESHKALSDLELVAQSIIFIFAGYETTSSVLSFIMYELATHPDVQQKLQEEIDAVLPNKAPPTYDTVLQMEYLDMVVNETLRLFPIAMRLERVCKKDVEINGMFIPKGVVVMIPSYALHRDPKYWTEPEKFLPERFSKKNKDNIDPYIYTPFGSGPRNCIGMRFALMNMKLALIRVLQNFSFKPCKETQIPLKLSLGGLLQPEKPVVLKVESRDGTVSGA
Summary of the method: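 Room-temperature assay throughout: 10 min compound–enzyme/substrate preincubation, 1 h reaction after NADPH regeneration solution, 20 min detection. Luciferin formed from proluciferin substrate is quantified by luminescence.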

[15] = target: Nuclear receptor subfamily 1 group I member 2 (Rattus norvegicus) (UniProt Q9R1A7); assay: Rat pregnane X receptor (rPXR) activation by small molecules, qHTS assay (AID 1346983); conditions: rPXR luciferase reporter cells, One-Glo luminescence, 24 h; stronger effect = higher value; further: nearly all actives have a fitted effect of over 20% in size
Summary of the method: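 Cell-based rPXR luciferase reporter assay, 2,000 cells per well, rested 5hr at 37 C before compound addition in DMSO, then 24 hr at 37 C. One-Glo reagent was added and luminescence read after 30 min at room temperature.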

[16] = target: Nuclear receptor subfamily 1 group I member 2 (Homo sapiens) (UniProt O75469); assay: CYP3A4 induction through human pregnane X receptor (PXR) by small molecules, qHTS assay (AID 1346984); further: nearly all actives have a fitted effect of over 40% in size
Sequence of Nuclear receptor subfamily 1 group I member 2 (Homo sapiens) (O75469 whole entry, looked up): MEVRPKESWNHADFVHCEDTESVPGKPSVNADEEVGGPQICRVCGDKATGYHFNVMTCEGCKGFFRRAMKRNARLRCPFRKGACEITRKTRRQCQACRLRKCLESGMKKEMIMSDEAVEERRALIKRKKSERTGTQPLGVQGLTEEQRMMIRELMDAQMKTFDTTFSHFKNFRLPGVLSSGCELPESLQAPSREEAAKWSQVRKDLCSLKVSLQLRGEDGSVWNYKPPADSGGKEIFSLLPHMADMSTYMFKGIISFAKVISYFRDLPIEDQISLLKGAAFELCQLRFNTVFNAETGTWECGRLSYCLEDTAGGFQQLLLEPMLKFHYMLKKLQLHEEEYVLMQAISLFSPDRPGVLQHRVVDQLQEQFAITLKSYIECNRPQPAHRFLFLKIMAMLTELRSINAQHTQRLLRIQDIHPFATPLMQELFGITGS
Summary of the method: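 Readings come from a luciferase reporter: DPX-2 cells, which are HepG2 cotransfected with PXR and a CYP3A4-promoter construct, were exposed to test compounds for 24 h at 37C before One-Glo detection.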

[17] = target: Nuclear receptor subfamily 1 group I member 2 (Homo sapiens) (UniProt O75469); assay: Human pregnane X receptor (PXR) activation by small molecules, qHTS assay (AID 1346985); further: nearly all actives have a fitted effect of over 40% in size
Summary of the method: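 DPX-2 cells (HepG2 co-transfected with a PXR response element and a CYP3A4-promoter luciferase construct) were seeded at 2,000 per well, rested 5 hr at 37C, then exposed to DMSO-dissolved compounds for 24 hr. Activation was read as luciferase luminescence.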

[18] = target: Nuclear receptor subfamily 1 group I member 2 (Homo sapiens) (UniProt O75469); assay: Human pregnane X receptor (PXR) small molecule agonists, qHTS assay (AID 1346982); further: nearly all actives have a fitted effect of over 35% in size
Summary of the method: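 Compound-induced hPXR transactivation of a CYP3A4 luciferase reporter was scored in HepG2 PXR-Luc cells over 24 hr at 37 C, 5% CO2, by luminescence.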
On the % scale 0 is the no-effect control and ±100 the full control effect.

OP(O)c1ccccc1
inactive: outcome [1] | Potency [2] | outcome [3] | Potency [4] | Potency [5] | Potency [6] | Potency [7] | Potency [8] | Potency [9] | Potency [10] | Potency [11] | Potency [12] | Potency [13] | Potency [14]

N=C(N)[Se]
inactive: outcome [1] | Potency [2] | outcome [3] | Potency [4] | Potency [5] | Potency [6] | Potency [7] | Potency [8] | Potency [9] | Potency [10] | Potency [11] | Potency [13] | Potency [14]

COc1ccccc1OC
active: Potency [10] 79.6 µM
inactive: outcome [1] | Potency [2] | outcome [3] | Potency [4] | Potency [5] | Potency [6] | Potency [7] | Potency [8] | Potency [9] | Potency [11] | Potency [14]

C#CCOC(=O)/C=C(C)/C=C/CC(C)CCCC(C)C (stereo not given)
inactive: outcome [1] | Potency [2] | outcome [3] | Potency [4] | Potency [5] | Potency [6] | Potency [7] | Potency [8] | Potency [9] | Potency [14]
active: Potency [10] 79.6 µM | Potency [11] 31.7 µM | Potency [12] 28.3 µM

Cc1ccc(Cl)c(O)c1
inactive: outcome [1] | Potency [2] | outcome [3] | Potency [4] | max activation [15] -0.916% | Potency [16] | Potency [17] | Potency [6] | Potency [7] | Potency [8] | Potency [9] | Potency [10] | Potency [11] | Potency [12] | Potency [13] | Potency [14]

CCOC(=O)CCl
inactive: outcome [1] | Potency [2] | outcome [3] | Potency [4] | Potency [5] | Potency [6] | Potency [7] | Potency [8] | Potency [9] | Potency [10] | Potency [11] | Potency [12] | Potency [14]

CCC(=O)OC1(c2ccccc2)CCN(C)CC1
active: Potency [9] 37.5 µM
inactive: outcome [1] | Potency [2] | outcome [3] | Potency [4] | Potency [18] | Potency [10] | Potency [11] | Potency [12] | Potency [14]

[P]#[In]
inactive: outcome [1] | Potency [2] | outcome [3] | Potency [4] | Potency [18] | Potency [6] | Potency [7] | Potency [8] | Potency [9] | Potency [10] | Potency [11] | Potency [12] | Potency [13] | Potency [14]

ClCCN1CCCC1
inactive: outcome [1] | Potency [2] | outcome [3] | Potency [4] | Potency [18] | Potency [5] | Potency [7] | Potency [8] | Potency [9] | Potency [11] | Potency [12] | Potency [13] | Potency [14]

Nc1c(Cl)c(F)nc(OCC(=O)O)c1Cl
inactive: outcome [1] | Potency [2] | outcome [3] | Potency [4] | Potency [18] | Potency [6] | Potency [7] | Potency [8] | Potency [9] | Potency [11] | Potency [13] | Potency [14]

CC(C)(C)C(=O)C(Cl)Cl
inactive: outcome [1] | Potency [2] | outcome [3] | Potency [4] | Potency [18] | Potency [6] | Potency [7] | Potency [8] | Potency [9] | Potency [10] | Potency [11] | Potency [13] | Potency [14]

C[C@H](N)C(=O)c1ccccc1
active: Potency [9] 42.2 µM | Potency [10] 47.3 µM | Potency [12] 53.1 µM
inactive: outcome [1] | Potency [2] | outcome [3] | Potency [4] | Potency [18] | Potency [6] | Potency [7] | Potency [8] | Potency [13]
